# From PubChem BioAssay (NCATS)
# Several values for one entry are separate records, joined by “and”; a condition that tells them apart may be missing. Equal values may be shown once. Inconclusive results are not listed. Entries that show only a call come without a potency. Activity calls are given as the source filed them. Unless noted, calls follow the shape of the dose curve; as a rule, active = well fitted curve in the direction sought with a large enough effect; inconclusive = small, poorly fitted or top-dose-only effect, or another doubt; inactive = no such curve, though single readings can be large; an effect the other way counts as inactive or inconclusive.
# Columns and labels:
# [1] = molecular target: Ferritin light chain (Equus caballus) (UniProt P02791); assay: qHTS Validation Assay for Identification of Novel General Anesthetics (AID 2323); conditions: horse apoferritin, anesthetic-site fluorescent probe displacement; series mostly up to 76.9 µM
# Sequence of Ferritin light chain (Equus caballus) (P02791 2-175 limits assumed): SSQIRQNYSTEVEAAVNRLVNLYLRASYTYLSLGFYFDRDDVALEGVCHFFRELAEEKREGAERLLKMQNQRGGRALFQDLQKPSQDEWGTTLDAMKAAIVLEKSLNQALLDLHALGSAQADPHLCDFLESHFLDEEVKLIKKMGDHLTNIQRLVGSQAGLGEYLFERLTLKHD
# Method in brief: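 Competitive displacement of the profluorescent anesthetic 1-AMA (50% saturated, PBS) from 10 uM apoferritin, 10 min, room temperature. Activity is normalized 380/535 nm fluorescence; concentration-response fitted with a four-parameter Hill equation.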
# [2] = Cytometry Cell-Based qHTS for Inhibitors of the mTORC1 Signaling Pathway in MEF cells (AID 2668); conditions: mTORC1 pathway readout; series mostly up to 38.3 µM; also: potency is read from the fitted curve at half-maximal effect
# Method in brief: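 Phospho-rpS6 (Ser235/236) immunofluorescence over PI signal, scored as % positive cells using thresholds from 7.5 nM rapamycin and DMSO wells, after 24 h compound exposure of WT-Tsc2-rescued Tsc2-/-, p53-/- MEFs. PI cell count recorded for viability.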
# [3] = molecular target: Endonuclease 4 (Escherichia coli (strain K12)) (UniProt P0A6C1); assay: Counterscreen for APE1 Inhibitors: qHTS Validation Assay for Inhibitors of Endonuclease IV (AID 1708); conditions: E. coli endonuclease IV, DNA cleavage fluorescence; series mostly up to 57.1 µM
# Method in brief: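 Concentration-response counterscreen run identically to the APE1 assay: 15 min room-temperature preincubation of 2 nM enzyme with compound, reaction started with 50 nM quenched abasic DNA, progress taken from kinetic fluorescence.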
# [4] = qHTS for differential inhibitors of proliferation of Plasmodium falciparum line 7G8 (AID 1815); conditions: Plasmodium falciparum 7G8 proliferation inhibition; series mostly up to 28.7 µM;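 also: potency is read from the fitted curve at half-maximal effect; parasite growth measured after three days of incubation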
# [5] = qHTS for differential inhibitors of proliferation of Plasmodium falciparum line 3D7 (AID 1876); also: potency is read from the fitted curve at half-maximal effect; conditions: P. falciparum 3D7 proliferation inhibition; series mostly up to 28.7 µM
# [6] = qHTS for differential inhibitors of proliferation of Plasmodium falciparum line HB3 (AID 1886); conditions: Potency: Plasmodium falciparum HB3 proliferation inhibition; series mostly up to 28.7 µM;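 also: potency is read from the fitted curve at half-maximal effect; parasites grown with compound for 72 h before SYBR Green readout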
# [7] = qHTS assay for small molecule antagonists of peroxisome proliferator-activated receptor delta signaling (AID 588535; active = well fitted inhibition curve with a large enough effect in the signal ratio, with a control signal flat, not every such curve was filed as active; the % refers to the signal ratio;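 as to max response: cells co-treated with a PPAR-delta agonist as stimulator during compound exposure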); conditions: HEK293T PPARd-UAS-bla, beta-lactamase FRET ratio, 18 h; 460 nm channel
# Method in brief: (§1)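 Reporter: UAS-bla under PPAR-delta response element, HEK293T host. Medium: 2% charcoal/dextran FBS. Dosing: titration, 18 hrs, 37 C. Detection: CCF4, 2 hrs RT, 405 ex/460 and 530 em.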
# [8] = molecular target: Peroxisome proliferator-activated receptor delta (Homo sapiens) (UniProt Q03181); assay: as above; conditions: HEK293T PPARd-UAS-bla, beta-lactamase FRET ratio, 18 h; series mostly up to 76.7 µM
# Sequence of Peroxisome proliferator-activated receptor delta (Homo sapiens) (Q03181 whole entry, looked up): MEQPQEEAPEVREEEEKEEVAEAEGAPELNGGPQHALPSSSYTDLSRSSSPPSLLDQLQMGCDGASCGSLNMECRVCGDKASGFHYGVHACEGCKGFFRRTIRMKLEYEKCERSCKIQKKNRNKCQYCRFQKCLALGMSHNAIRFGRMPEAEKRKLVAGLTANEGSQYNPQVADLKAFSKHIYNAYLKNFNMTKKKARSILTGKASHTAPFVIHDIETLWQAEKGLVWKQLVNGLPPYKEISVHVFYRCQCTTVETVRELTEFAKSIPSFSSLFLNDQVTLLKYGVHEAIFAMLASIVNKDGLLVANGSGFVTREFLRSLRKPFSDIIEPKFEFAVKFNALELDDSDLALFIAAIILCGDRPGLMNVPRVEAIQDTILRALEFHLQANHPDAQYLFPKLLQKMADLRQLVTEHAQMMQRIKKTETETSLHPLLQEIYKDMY
# Method in brief: as §1
# [9] = molecular target: Vitamin D3 receptor (Homo sapiens) (UniProt P11473); assay: qHTS assay for small molecule agonists of vitamin D receptor signaling (AID 588543; calls by dose curve); conditions: HEK293T VDR-UAS-bla, beta-lactamase ratio, 16 h; series mostly up to 76.8 µM
# Sequence of Vitamin D3 receptor (Homo sapiens) (P11473 whole entry, looked up): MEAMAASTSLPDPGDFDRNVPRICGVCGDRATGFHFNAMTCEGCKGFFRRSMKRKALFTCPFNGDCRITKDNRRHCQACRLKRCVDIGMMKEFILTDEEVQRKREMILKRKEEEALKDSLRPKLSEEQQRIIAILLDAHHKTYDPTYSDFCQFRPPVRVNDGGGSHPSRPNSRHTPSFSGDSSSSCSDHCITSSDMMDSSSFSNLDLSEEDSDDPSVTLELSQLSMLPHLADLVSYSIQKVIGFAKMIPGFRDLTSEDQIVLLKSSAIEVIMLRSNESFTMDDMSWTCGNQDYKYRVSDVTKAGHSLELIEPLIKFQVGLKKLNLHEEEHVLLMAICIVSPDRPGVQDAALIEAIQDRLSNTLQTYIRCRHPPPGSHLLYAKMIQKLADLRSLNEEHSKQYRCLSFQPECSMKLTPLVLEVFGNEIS
# Method in brief: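 Agonist-mode beta-lactamase reporter: HEK293T VDR-UAS-bla cells in charcoal-stripped 2% FBS, compound series 16 h 37 C, CCF4 2 h RT. EC50 from Hill fit, scaled against DMSO and 50 nM calcitriol control.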
# [10] = qHTS assay for small molecule agonists of retinoid X receptor alpha signaling (AID 588544; calls by dose curve); conditions: HEK293T RXRa-UAS-bla, beta-lactamase reporter, 18 h; 530 nm emission
# [11] = molecular target: Retinoic acid receptor RXR-alpha (Homo sapiens) (UniProt P19793); assay: as above; conditions: HEK293T RXRa-UAS-bla, beta-lactamase reporter, 18 h; series mostly up to 76.7 µM
# Sequence of Retinoic acid receptor RXR-alpha (Homo sapiens) (P19793 whole entry, looked up): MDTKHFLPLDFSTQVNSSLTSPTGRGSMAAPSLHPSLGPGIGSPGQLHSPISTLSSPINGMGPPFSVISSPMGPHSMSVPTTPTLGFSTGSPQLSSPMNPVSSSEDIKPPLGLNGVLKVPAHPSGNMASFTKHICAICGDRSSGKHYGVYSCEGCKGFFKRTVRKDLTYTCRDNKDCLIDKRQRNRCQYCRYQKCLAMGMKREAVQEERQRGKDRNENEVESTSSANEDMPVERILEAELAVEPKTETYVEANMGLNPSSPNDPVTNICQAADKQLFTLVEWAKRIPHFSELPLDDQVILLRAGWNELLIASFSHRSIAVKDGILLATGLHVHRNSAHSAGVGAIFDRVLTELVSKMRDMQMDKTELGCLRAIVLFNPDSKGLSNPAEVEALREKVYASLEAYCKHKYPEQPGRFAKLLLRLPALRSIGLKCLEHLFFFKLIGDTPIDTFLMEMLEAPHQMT
# [12] = molecular target: Nuclear receptor subfamily 1 group I member 2 (Rattus norvegicus) (UniProt Q9R1A7); assay: qHTS assay for small molecule activators of the rat pregnane X receptor (rPXR) signaling pathway (AID 651751; call rule not given here); conditions: rPXR reporter cells, luciferase (One-Glo), 24 h
# [13] = qHTS assay for small molecule activators of the human pregnane X receptor (PXR) signaling pathway (AID 720659; call rule not given here); conditions: DPX-2 HepG2 CYP3A4-luciferase, 24 h; series mostly up to 92.3 µM
# [14] = molecular target: Estrogen receptor (Homo sapiens) (UniProt P03372); assay: qHTS assay for small molecule antagonists of estrogen receptor alpha signaling (AID 588513; active = well fitted curve in the direction sought with a large enough effect in the signal ratio, with a control signal flat, not every such curve was filed as active; the % refers to the signal ratio); conditions: ER-alpha-UAS-bla HEK293, beta-lactamase ratio, antagonist mode; series mostly up to 76.9 µM
# Sequence of Estrogen receptor (Homo sapiens) (P03372 whole entry, looked up): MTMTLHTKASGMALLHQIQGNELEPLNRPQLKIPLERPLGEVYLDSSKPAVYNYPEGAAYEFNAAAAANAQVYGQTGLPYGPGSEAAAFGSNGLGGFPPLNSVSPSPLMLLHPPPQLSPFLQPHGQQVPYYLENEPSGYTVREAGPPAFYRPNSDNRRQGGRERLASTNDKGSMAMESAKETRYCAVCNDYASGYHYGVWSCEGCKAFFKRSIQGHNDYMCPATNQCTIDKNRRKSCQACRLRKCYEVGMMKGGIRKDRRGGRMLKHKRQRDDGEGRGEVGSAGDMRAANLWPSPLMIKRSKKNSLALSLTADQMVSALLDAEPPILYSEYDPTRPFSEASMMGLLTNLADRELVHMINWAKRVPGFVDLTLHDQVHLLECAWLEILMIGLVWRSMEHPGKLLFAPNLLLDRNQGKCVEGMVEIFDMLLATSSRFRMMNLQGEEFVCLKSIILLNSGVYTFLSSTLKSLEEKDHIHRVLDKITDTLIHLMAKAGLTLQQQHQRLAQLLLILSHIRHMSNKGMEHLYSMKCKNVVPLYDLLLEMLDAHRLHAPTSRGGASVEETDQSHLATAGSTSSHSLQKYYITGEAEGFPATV
# Method in brief: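 Antagonist mode: inhibition of 0.5 nM 17-beta-estradiol-driven beta-lactamase reporter in HEK 293 ER-alpha-UAS-bla cells, 18 h at 37C, CCF4 readout after 2 h at RT. Normalised to estradiol and DMSO; titration fitted to Hill.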
# [15] = molecular target: Bile acid receptor (Homo sapiens) (UniProt Q96RI1); assay: qHTS assay for small molecule antagonists of farnesoid X receptor signaling (AID 588526; calls by dose curve); conditions: HEK293T FXR-UAS-bla, beta-lactamase ratio, antagonist mode; series mostly up to 76.7 µM
# Sequence of Bile acid receptor (Homo sapiens) (Q96RI1 whole entry, looked up): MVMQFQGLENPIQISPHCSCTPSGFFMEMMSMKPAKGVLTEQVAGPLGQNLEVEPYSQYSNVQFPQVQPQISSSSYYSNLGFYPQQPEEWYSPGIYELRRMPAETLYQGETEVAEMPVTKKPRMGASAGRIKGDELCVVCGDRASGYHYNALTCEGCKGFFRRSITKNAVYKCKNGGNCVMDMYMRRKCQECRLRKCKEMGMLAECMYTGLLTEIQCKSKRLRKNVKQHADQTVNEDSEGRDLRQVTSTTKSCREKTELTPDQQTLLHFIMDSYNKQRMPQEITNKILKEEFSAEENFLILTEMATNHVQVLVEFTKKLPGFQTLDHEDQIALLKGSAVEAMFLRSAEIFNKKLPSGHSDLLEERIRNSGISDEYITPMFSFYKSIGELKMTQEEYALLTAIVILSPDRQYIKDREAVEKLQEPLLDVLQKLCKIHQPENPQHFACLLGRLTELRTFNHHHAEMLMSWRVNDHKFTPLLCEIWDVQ
# Method in brief: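 Concentration-response titrations were fitted to the Hill equation for half-maximal inhibition and maximal response, with data normalised to 50 uM chenodeoxycholic acid and DMSO control wells. Cells: FXR-UAS-bla HEK293T, dialyzed FBS.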
# [16] = molecular target: Glucocorticoid receptor (Homo sapiens) (UniProt P04150); assay: qHTS assay for small molecule agonists of glucocorticoid receptor signaling (AID 588532; active = well fitted curve in the direction sought with a large enough effect in the signal ratio, with a control signal flat; the % refers to the signal ratio); conditions: HeLa MMTV-bla, beta-lactamase ratio, agonist, 18 h; stronger effect = higher value; percent of dexamethasone control, DMSO zero
# Sequence of Glucocorticoid receptor (Homo sapiens) (P04150 whole entry, looked up): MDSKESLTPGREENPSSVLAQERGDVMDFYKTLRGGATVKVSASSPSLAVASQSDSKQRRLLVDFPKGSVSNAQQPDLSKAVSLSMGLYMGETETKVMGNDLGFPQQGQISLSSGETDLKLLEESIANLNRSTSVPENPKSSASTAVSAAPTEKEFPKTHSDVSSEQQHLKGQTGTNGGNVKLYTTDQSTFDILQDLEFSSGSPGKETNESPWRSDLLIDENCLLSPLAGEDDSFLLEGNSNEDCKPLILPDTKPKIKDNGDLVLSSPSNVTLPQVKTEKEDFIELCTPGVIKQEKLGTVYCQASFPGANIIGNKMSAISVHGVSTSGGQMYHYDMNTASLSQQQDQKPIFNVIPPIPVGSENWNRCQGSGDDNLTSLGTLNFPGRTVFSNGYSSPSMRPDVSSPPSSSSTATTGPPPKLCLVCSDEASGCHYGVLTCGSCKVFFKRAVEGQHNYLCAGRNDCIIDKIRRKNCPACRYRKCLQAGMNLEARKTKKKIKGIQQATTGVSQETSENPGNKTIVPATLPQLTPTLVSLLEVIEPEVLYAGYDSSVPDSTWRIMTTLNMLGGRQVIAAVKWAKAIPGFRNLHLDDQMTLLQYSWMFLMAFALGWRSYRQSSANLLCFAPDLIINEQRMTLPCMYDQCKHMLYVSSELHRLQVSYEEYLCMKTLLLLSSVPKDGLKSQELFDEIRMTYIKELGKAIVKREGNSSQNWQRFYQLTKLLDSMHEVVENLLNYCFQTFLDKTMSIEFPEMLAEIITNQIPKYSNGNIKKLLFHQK
# Method in brief: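 MMTV-bla HeLa, beta-lactamase reporter; medium with 1% charcoal/dextran-stripped FBS; cpds up to 92 uM, 18 h, 37 C; CCF4 readout 460/530 nm; Hill fit → EC50, efficacy vs 0.1 uM dexamethasone = 100%.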
# [17] = qHTS assay for small molecule activators of the p53 signaling pathway (AID 651743; active = well fitted activation curve with a large enough effect in the signal ratio, not every such curve was filed as active; the % refers to the signal ratio); conditions: HCT-116 p53RE-bla, beta-lactamase FRET ratio, 16 h; activation: stronger effect = higher value
# Method in brief: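 Cell-based beta-lactamase reporter (p53 response elements, HCT-116 background). After a 5-hour preincubation, cells received compound for 16 hours at 37 C; substrate development ran 2 hours at room temperature.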
# [18] = molecular target: Peroxisome proliferator-activated receptor gamma (Homo sapiens) (UniProt P37231); assay: qHTS assay for small molecule antagonists of peroxisome proliferator-activated receptor gamma signaling (AID 588537; active = well fitted inhibition curve with a large enough effect in the signal ratio, with a control signal flat, not every such curve was filed as active; the % refers to the signal ratio;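 also: reporter cells co-stimulated with 50 nM rosiglitazone agonist during compound treatment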); conditions: HEK293 PPARg-UAS-bla, beta-lactamase ratio, antagonist mode; series mostly up to 76.8 µM
# Sequence of Peroxisome proliferator-activated receptor gamma (Homo sapiens) (P37231 whole entry, looked up): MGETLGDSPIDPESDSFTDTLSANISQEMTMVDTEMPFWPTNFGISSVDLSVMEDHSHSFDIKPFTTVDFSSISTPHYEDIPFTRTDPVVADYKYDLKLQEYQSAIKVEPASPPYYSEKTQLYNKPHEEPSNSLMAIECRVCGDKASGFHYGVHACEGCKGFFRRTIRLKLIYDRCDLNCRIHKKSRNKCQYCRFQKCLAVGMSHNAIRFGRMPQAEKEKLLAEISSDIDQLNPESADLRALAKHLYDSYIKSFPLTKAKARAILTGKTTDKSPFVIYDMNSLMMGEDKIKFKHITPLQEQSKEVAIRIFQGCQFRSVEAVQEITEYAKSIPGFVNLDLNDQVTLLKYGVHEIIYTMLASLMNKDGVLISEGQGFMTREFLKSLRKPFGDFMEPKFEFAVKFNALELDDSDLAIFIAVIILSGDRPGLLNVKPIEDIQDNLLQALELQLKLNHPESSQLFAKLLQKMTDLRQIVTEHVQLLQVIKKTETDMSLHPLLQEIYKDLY
# Method in brief: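 We seeded GeneBLAzer HEK293 reporter cells at 3000 per well, allowed 6-6.5 h attachment at 37 C, then co-treated with test compound titrations and 50 nM rosiglitazone overnight (16 h). Inhibition was quantified from 460/530 nm emission ratios.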
# [19] = molecular target: Ubiquitin carboxyl-terminal hydrolase 1 (Homo sapiens) (UniProt O94782); assay: Inhibitors of USP1/UAF1: Pilot qHTS (AID 504865); conditions: purified USP1/UAF1, Ub-rhodamine cleavage fluorescence; series mostly up to 114 µM; also: nearly all actives have a fitted effect of over 35% in size; also: potency is read from the fitted curve at half-maximal effect
# Sequence of Ubiquitin carboxyl-terminal hydrolase 1 (Homo sapiens) (O94782 whole entry, looked up): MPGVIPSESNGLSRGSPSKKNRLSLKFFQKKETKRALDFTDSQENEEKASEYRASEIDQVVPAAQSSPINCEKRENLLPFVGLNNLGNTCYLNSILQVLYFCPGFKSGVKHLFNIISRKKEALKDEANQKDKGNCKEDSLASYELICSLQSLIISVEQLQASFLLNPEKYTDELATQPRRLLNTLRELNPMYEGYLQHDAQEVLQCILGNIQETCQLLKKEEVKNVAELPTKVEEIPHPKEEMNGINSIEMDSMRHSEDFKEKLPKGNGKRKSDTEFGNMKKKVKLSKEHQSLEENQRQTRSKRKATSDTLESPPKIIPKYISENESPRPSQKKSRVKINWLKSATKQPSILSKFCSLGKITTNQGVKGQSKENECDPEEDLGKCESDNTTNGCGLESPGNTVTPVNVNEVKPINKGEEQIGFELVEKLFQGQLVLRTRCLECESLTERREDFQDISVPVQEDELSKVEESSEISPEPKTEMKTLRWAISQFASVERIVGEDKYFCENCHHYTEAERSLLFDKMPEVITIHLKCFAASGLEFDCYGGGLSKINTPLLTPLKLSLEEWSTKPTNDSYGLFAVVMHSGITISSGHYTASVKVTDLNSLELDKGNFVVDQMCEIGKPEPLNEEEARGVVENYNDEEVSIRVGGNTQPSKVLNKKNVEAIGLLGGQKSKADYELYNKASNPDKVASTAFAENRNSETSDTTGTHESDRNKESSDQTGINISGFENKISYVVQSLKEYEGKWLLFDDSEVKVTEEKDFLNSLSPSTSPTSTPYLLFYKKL
# Method in brief: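 Deubiquitinase activity followed as kinetic rhodamine fluorescence release from 150 nM Ub-Rho. 1 nM USP1/UAF1 with compound, after 15 min room-temperature preincubation, in HEPES pH 7.8 buffer containing TCEP, EDTA, BSA and Tween-20.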
# [20] = qHTS for Activators of Parkin Expression: LOPAC Validation Assay (FLuc Reporter) (AID 720573); conditions: Cell line, PRKN promoter firefly luciferase reporter, vehicle wells = 0, positive control = 100%; series mostly up to 46.1 µM
# Method in brief: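 FLuc signal from Parkin-promoter coincidence reporter neuronal cells, normalized to DMSO and positive control (100%). Cells (1,500/well) pre-incubated 24 h, then exposed to LOPAC compounds in 7-point dose response for 24 h at 37 C, 5% CO2.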
smiles,measurement,setting,value
Nc1nc2ccc(Cl)cc2c2nc(-c3ccco3)nn12,outcome,[1],inactive
same,Potency,[2],5.85 µM (active)
N#C/C(=C\c1ccc(O)c(O)c1)C(=O)NCCCNC(=O)/C(C#N)=C/c1ccc(O)c(O)c1,outcome,[3],inactive
same,Potency,[4],2.82 µM (active)
same,Potency,[5],2.24 µM (active)
same,Potency,[6],2 µM (active)
CC(=O)/C=C/c1ccccc1,max response,[7],11.6%
same,outcome,[8],inactive
same,Potency,[9],inactive
same,max response,[10],-2.3%
same,outcome,[11],inactive
same,max response,[12],-0.846% (inactive)
same,outcome,[13],inactive
CCOC(=O)c1ccccc1N,Potency,[14],inactive
same,Potency,[15],inactive
same,activation,[16],0.622% (inactive)
same,Potency,[9],inactive
same,max response,[10],-10.9%
same,outcome,[11],inactive
same,max response,[12],-1.87% (inactive)
same,outcome,[13],inactive
Oc1ccccc1Cl,Potency,[9],inactive
same,max response,[10],8.5%
same,outcome,[11],inactive
same,activation,[17],-5.71% (inactive)
same,max response,[12],0.452% (inactive)
same,outcome,[13],inactive
c1ccc(Nc2ccc3ccccc3c2)cc1,Potency,[14],inactive
same,Potency,[15],inactive
same,activation,[16],-2.76% (inactive) and -2.2% (inactive)
same,max response,[7],41.7% and -2.21%
same,outcome,[8],inactive
same,activation,[17],-2.23% (inactive) and -2.96% (inactive)
CC(C)COC(=O)c1ccccc1C(=O)OCC(C)C,Potency,[14],inactive
same,Potency,[15],inactive
same,activation,[16],-1.08% (inactive)
same,Potency,[18],inactive
same,max response,[10],-12.5%
same,outcome,[11],inactive
same,max response,[12],-3.74% (inactive)
same,outcome,[13],inactive
O=c1oc(Cl)c(Cl)c2ccccc12,Potency,[19],12.6 µM (active)
same,outcome,[20],inactive
COc1cc([C@@H]2c3cc4c(cc3[C@H](O)C3COC(=O)[C@@H]32)OCO4)cc(OC)c1OC (stereo partly specified),Potency,[6],15.8 µM (active)
same,Potency,[2],0.0465 µM (active)
same,Potency,[19],inactive
CCCCCCCCCC[Si](C)(C)CCC(=O)NC(Cc1ccc(C)cc1)c1ccccc1 (stereo unspecified),Potency,[4],3.55 µM (active)
same,Potency,[5],2.82 µM (active)
same,Potency,[6],2.82 µM (active)
same,outcome,[1],inactive
CC(C)NC[C@H](O)COc1cccc2[nH]ccc12,outcome,[3],inactive
same,outcome,[20],inactive
COC1=CC(=O)OC(CCc2ccc3c(c2)OCO3)C1 (stereo unspecified),Potency,[14],inactive
same,Potency,[15],inactive
same,activation,[16],3.34% (inactive)
same,Potency,[18],inactive
same,activation,[17],-6.75% (inactive)
Nc1nc2[nH]c(=O)cnc2c(=O)[nH]1,outcome,[1],inactive
Oc1ccccc1O,outcome,[3],inactive
same,Potency,[2],10.4 µM (active)
same,outcome,[20],inactive
NO,Potency,[5],12.6 µM (active)
c1ccc2c(c1)-c1cccc3cccc-2c13,max response,[7],27.3%
same,outcome,[8],inactive
same,Potency,[18],inactive
same,Potency,[9],inactive
same,activation,[17],5.47% (inactive) and -0.395% (inactive)
CN1[C@@H](CC(=O)c2ccccc2)CCC[C@H]1C[C@H](O)c1ccccc1,Potency,[4],6.31 µM (active)
COc1ccc2c(c1)CCC1C2CC[C@@]2(C)C1CC[C@@H]2NCCCCCCN1C(=O)C=CC1=O (stereo partly specified),outcome,[20],inactive
O=C(O)CNC(=O)C(CS)Cc1ccccc1 (stereo unspecified),Potency,[19],inactive
Brc1c(Br)c(Br)c2n[nH]nc2c1Br,Potency,[19],56.2 µM (active)
